Bioassay records deposited in PubChem by National Center for Advancing Translational Sciences (NCATS).
This is a sample that favours compounds with a hit; in the whole collection about 1.4% have one here.
N370S GC: qHTS Assay for Inhibitors and Activators of N370S glucocerebrosidase as a Potential Chaperone Treatment of Gaucher Disease; Lysosomal acid glucosylceramidase (Homo sapiens), P04062; N370S GC spleen homogenate, 4MU-glucoside fluorescence; Potency, µM (titrated, usually from 59.4 µM), for the others: top-dose activity change, negative = inhibition, usual class: inhibitors; actives 0.092% (n = 330,000); AID 2101, 2009;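 further: potency means the concentration at half of the fitted maximal effect; 0% = full enzyme activity and -100% = no enzyme basal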
TCR activator: Activators of T cell receptors: qHTS campaign; primary human leukocytes, anti-CD3, IL-2 HTRF, 48 h; Potency, µM (highest dose often 9.22 µM), without a hit: at the highest dose activation of IL-2 secretion, usual class: activators; 330,000 tested, under 10 active; AID 504894, 2011; further: % of control where 0% means no effect
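HTRF read-out of IL-2 secretion: europium cryptate donor excited at 320nm, d2 acceptor emission at 665nm. Cells were primary human leukocytes incubated 48 hr with compounds and a-CD3 beads, supplying TCR signal only.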
BRCA1 expr act: qHTS Assay to Identify Small Molecule Activators of BRCA1 Expression; Potency, µM (doses to about 46.1 µM), for the others: top-dose activation, hits mostly activators; MCF7-BRCA1-FFLuc reporter, luminescence, 48 h; response scale: scaled: vehicle 0%, 10 µM genistein 100%; actives 1.1% (n = 380,000); further: potency means the concentration at half of the fitted maximal effect; nearly all actives have a fitted effect of over 80% in size
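48 h compound treatment of MCF7-BRCA1-FFLuc cells (phenol-red free MEM, 37 °C), then 15 min with luciferase substrate and luminescence imaging.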
GLS inh: qHTS for Inhibitors of Glutaminase (GLS). Glutaminase kidney isoform, mitochondrial (Homo sapiens), O94925. GLS enzymatic activity, qHTS titration. Potency, µM (doses to about 45.5 µM), without a hit: top-dose activity change, negative = inhibition, hits mostly inhibitors. actives 0.21% (n = 410,000). AID 624170, 2012; further: potency means the concentration at half of the fitted maximal effect; on the % scale 0 is the no-effect control and ±100 the full control effect
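hKGA; 45 mM KH2PO4 pH 8.2 + 0.02% Tween-20; cpd via pin tool; 1 mM Gln soln; GluOx/HRP/Amplex Red; RT 30 min; fluor. t0 & final.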
p53 reactivator: qHTS assay for re-activators of p53 using a Luc reporter. H1299 p53-A138V BP100-luciferase reporter, luminescence, 24 h. Potency, µM (series often up to 92.2 µM), inactives show at the highest dose activity change, positive = activation, actives largely listed as activators. AID 504706, 2011. actives 0.063% (n = 320,000); further: potency means the concentration at half of the fitted maximal effect; % of control where 0% means no effect; nearly all actives have a fitted effect of over 45% in size
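H1299 (p53-null), stable ts p53-A138V + BP100-Luc; 1000 cells/well, Opti-MEM/10% FBS; cpd 4 pt, 1:5; 24 h, 37 deg C, 5% CO2; detection reagent 10 min RT; luminescence.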
TSHR antag: Antagonists of the Thyroid Stimulating Hormone Receptor: HTS campaign; activity change, negative = inhibition, % at 11.5 µM; TSHR-expressing cells, TSH-stimulated cAMP HTRF, 2 h; hits give low values; Thyrotropin receptor (Homo sapiens), P16473; actives 0.2% (n = 330,000);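 active means activity change below a set negative limit, meaning inhibition stronger than a set level, cut at about -70% in these data; inconclusive means activity change between two set negative limits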; further: on the % scale 0 is the no-effect control and ±100 the full control effect
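Read-out is FRET at 665 nm (cryptate excitation 337 nm) from a cryptate-tagged anti-cAMP antibody, competed by cell cAMP against cAMP-d2. Compounds are tested on freshly harvested TSHR cells challenged with 4nM TSH (EC80) for 2 hours at 37 deg C.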
An asterisk follows results filed as active; ? = inconclusive; . = no result shown; [ ] = another dose, or the depositor's remark. Unless noted, the call rests on the fitted dose curve; in most records, active means well fitted curve in the direction sought with a large enough effect; inconclusive means small, poorly fitted or top-dose-only effect, or another doubt; inactive means no such curve, though single readings can be large; an effect the other way counts as inactive or inconclusive.

SMILES	N370S GC	TCR activator	BRCA1 expr act	GLS inh	p53 reactivator	TSHR antag
COc1cc(/C=N/Nc2cc(C)nc(N)n2)ccc1O	-8%	6%	50%	10µM*	6%	-4
O=C(Nc1ccc(F)c(Cl)c1)Nc1nnc([C@H]2C[C@H](O)[C@@H](CO)O2)s1	.	.	11µM*	2%	.	.
O=C(O)c1ccc(/C=N/Nc2ccc(C(F)(F)F)cn2)cc1	4%	3%	?	14%	-2%	-4
COc1ccc(C2CC2/C(=N/OC(=O)c2cccs2)c2ccccc2)cc1 (stereo not drawn)	?	2%	7.1µM*	-6%	?	-17
CSc1ccc(CC(=O)N2CCC(n3nccc3NC(=O)C3CC3)CC2)cc1	-8%	3%	2.8µM*	1%	24%	-20
O=C(Nc1ccc(Cl)cc1)c1ccc(OCC2CCCO2)cc1 (stereo not drawn)	0%	-2%	4.5µM*	-3%	25%	-26
COc1ccc(-c2nnn(Cc3ccccc3F)n2)cc1	?	0%[46.1 µM]	4µM*	7%	?	-1
O=C(c1ccco1)N1CCN(Cc2ccccc2Br)CC1	5%	6%	16µM*	-1%	20%	-11
CCCCC/C=C\C/C=C\CCCCCCCC(=O)NCC(=O)O	14%	.	.	.	.	.
Cc1ccc(C2CC(=O)N(Cc3ccccc3)c3c2c(C)nn3-c2nc(C)cc(C)n2)cc1 (stereo not drawn)	.	.	.	1%	.	.
COCCNC(=O)c1noc2c1CCc1cc(OC)ccc1-2	-24%	5%	2.2µM*	-4%	17%	-9
O=C(CSC(=S)N1CCCCC1)c1ccccc1	16%	-4%	-2%	-3%	-3%	-17
COc1ccccc1N1CCN(/N=C\c2ccccc2)CC1	11%	-1%	?	20%	.	29
COc1cccc([C@@H]2Oc3ccc(OC)cc3/C(=N/O[C@@H](C)c3cn([C@H]4COC[C@H]4O)nn3)[C@@H]2O)c1	-2%[12.8 µM]	.	.	.	.	.
CN(C)/C=C1\C(=O)N(c2ccc(Cl)cc2)CS1(=O)=O	-15%	1%	7.9µM*	4%	?	5
Cc1c(C(=O)N2C[C@@H](C)O[C@@H](C)C2)oc2c(F)cccc12	-4%	3%	11µM*	-12%	?	-8
Cc1ccc(NC(=O)Cn2nnc3ccccc32)cc1	1%	1%	8.9µM*	7%	?	-1
COC(=O)c1ccc(NC(=O)Cn2nnc3ccccc32)cc1	4%	3%	10µM*	1%	?	3
CC(C)(CNC(=O)c1ccc(-c2ccccc2Cl)o1)N1CCOCC1	-11%	7%	10µM*	1%	18%	9
CCCCC/C=C\C[C@@H](O)/C=C/C=C/C=C/[C@@H](O)CCCC(=O)O	7%	.	.	.	.	.
O=C(Nc1ccc2c(c1)OCO2)c1cncc(Br)c1	-3%	1%	10µM*	0%	?	-11
CCCN1CNc2c(c(=O)[nH]c(=S)n2CCc2ccc(OC)cc2OC)C1	.	.	19%	.	.	.
CC(=O)[C@]1(O)Cc2c(O)c3c(c(O)c2[C@@H](O[C@H]2C[C@H](N)[C@H](O)[C@H](C)O2)C1)C(=O)c1c(O)cccc1C3=O	-18%	.	.	-15%	.	.
CCCNC(=O)NNC(=O)c1ccc(F)cc1	-14%	-18%	-32%	11µM*	3%	-7
CCc1cc(C(=O)OC)c(NC(=O)c2ccoc2C)s1	-2%	3%	-29%	3%	-4%	-7
CCOC(=O)c1ccc(OCCN2C[C@H](O)[C@@H](O)[C@H](O)[C@H]2CO)cc1	.	.	.	-3%	.	.
CN(C)C(=O)c1ccc(-c2cc(NCc3cccnc3)ncn2)cc1	11%	.	.	.	.	.
Cc1ccc(/C=N/NC(=O)Nc2ccccc2)o1	17%	-2%[46.1 µM]	13µM*	12%	?	3
